UGM FP inh – blocks M. tuberculosis UGM enzyme | P9WIQ1 | purified UGM, fluorescence polarization probe displacement | inhibition, % at 10 µM | actives 0.06% (n = 320,000); in the data active means inhibition above about 10%, passing the limit was not always enough; inconclusive means no clear call, values can overlap the other calls
Target sequence (P9WIQ1 whole entry, looked up): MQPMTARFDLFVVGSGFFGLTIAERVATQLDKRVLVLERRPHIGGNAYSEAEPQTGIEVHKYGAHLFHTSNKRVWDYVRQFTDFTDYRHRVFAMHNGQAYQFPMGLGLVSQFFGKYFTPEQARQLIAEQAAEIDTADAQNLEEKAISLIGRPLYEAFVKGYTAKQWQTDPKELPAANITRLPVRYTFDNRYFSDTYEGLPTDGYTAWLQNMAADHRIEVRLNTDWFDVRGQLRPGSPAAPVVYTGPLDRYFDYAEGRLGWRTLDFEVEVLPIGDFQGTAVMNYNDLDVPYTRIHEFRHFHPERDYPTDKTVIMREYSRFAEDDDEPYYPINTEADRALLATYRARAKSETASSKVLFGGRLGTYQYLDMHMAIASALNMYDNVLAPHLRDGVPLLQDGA
GDH-TPI counter – inhibits GDH-TPI coupling enzymes, artifact for Mtb FBA screen. actives 1.2% (n = 360,000). AID 588335. GDH-TPI coupled enzyme counterscreen, NADH absorbance. inhibition, % at 4.8 µM; in the data active means inhibition above about 30%;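 further: 0% = DMSO wells and 100% = wells lacking the enzyme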
Mtb bLac sens – beta-lactam sensitization of Mtb H37Rv | actives 0.27% (n = 330,000) | inhibition, % at 25 µM | M. tuberculosis H37Rv growth with meropenem, percent inhibition; call rule not given here;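 further: growth measured after seven days incubation then overnight dye step; 0% = bacteria only wells and 100% = bacteria with antibiotic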
Rv3671c protease – inhibits the M. tuberculosis serine protease Rv3671c; actives 0.048% (n = 320,000); inhibition, % at 5.96 µM; P9WHR9; in the data active means inhibition above about 38%;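 further: extracellular domain of Rv3671c used as enzyme; 0% = enzyme with DMSO and 100% = no enzyme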
FBA Mtb inh – Mtb fructose-bisphosphate aldolase inhibition | P9WQA3 | actives 2.3% (n = 360,000) | purified M. tuberculosis FBA, fluorescence read-out | inhibition, % at 1 µM; in the data active means inhibition above about 27%;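 further: 0% = vehicle and 100% = reference inhibitor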
The depositor's hits bear a star; ? = inconclusive; · = no result shown; + = active, no number. Shown are actives, neighbours in structure and some others; about 3.5% of the full set was active somewhere.

SMILES | UGM FP inh | GDH-TPI counter | Mtb bLac sens | Rv3671c protease | FBA Mtb inh
O=S1(=O)N=C(N(CCO)/N=C/C=C/c2ccccc2)c2ccccc21 | -2 | 56* | -5 | -7 | -3
Cc1cccc(S(=O)(=O)C(C#N)c2nc3ccccc3nc2N2CCCC2)c1 (configuration not stated) | 1 | 7 | -5 | 2 | 74*
COc1ccc(/C=[N+](\[O-])C2N(c3ccccc3)C(=S)SC2(C)C)cc1OC (configuration not stated) | 1 | 32* | -3 | -3 | -2
COc1ccccc1/C=C/C=N/NC(=O)c1cc(-c2ccc(C)o2)[nH]n1 | -4 | 44* | 99 | -14 | 0
Cc1cccc(NC(=O)Nc2ccc3c(c2)CCC3)c1 | -3 | 6 | -9 | 8 | 2
CCCCc1nc2cc(C(=O)N3CCCC(OCCC)C3)ccc2o1 (configuration not stated) | 3 | 13 | -1 | -2 | 1
Cc1ccc(/C=N/NC(=O)Cc2c(F)cccc2Cl)s1 | 3 | 15 | 12 | -2 | 2
Cc1ccccc1Nc1ncnc(N)n1 | -2 | 5 | -3 | -4 | -1
O=C(O)c1ccccc1NS(=O)(=O)c1ccc(NN=Cc2ccccc2F)c([N+](=O)[O-])c1 | 2 | 32* | -3 | 7 | -1
O=C(Nc1ccc(S(=O)(=O)N2CCCC2)cc1)C1CCCN1C(=O)c1cccs1 (configuration not stated) | -2 | -11 | -1 | -2 | -1
COc1ccc2c(c1)[nH]c1c(=O)n(Cc3ccco3)cnc12 | -1 | 14 | 1 | -2 | 1
C=C(Cl)COc1ccc2c(CCCC)cc(=O)oc2c1 | -2 | 2 | -6 | 2 | 24
Cn1cc(Br)c(C(=O)N/N=C/c2cc3ccccc3nc2Cl)n1 | 0 | 31* | 3 | · | 4
Cc1ccc(/C=N/NC(=O)c2ccccn2)s1 | 4 | 32* | 96 | -3 | 0
Cc1cc(=O)oc2cc(NC(=O)C3CCCC3)ccc12 | 0 | 13 | 41 | 4 | 155*
CC(=O)Nc1cc(-c2ccc(S(C)(=O)=O)cc2)cn2c(-c3ccc(F)cc3)cnc12 | · | 8 | · | · | 0
Oc1[nH]c(N=C2N=c3ccccc3=N2)c2ccccc12 | -1 | 28 | 5 | -7 | 5
O=C(Nc1sccc1C(=O)NCc1ccco1)c1cccnc1 | 1 | 32* | 61 | -1 | 1
Cc1cc(Cl)n2c(nc3ccccc32)c1C#N | · | 7 | · | · | +
Cc1cc2nc(-c3ccc(NC(=O)C(C)C)cc3)oc2cc1C | -1 | 10 | -1 | -24 | 138*
CC(=O)Nc1c(C#N)c(-c2ccccc2)c(C#N)c(=O)n1-c1ccc(C)cc1 | · | 33* | · | · | 1
COc1cc(Cn2c3ccc(NC(=O)CC(C)C(F)(F)F)cc3c(=O)n2C)ccc1F (configuration not stated) | · | 4 | · | · | 174*
COc1ccc(-c2c(=O)n(OCc3ccccc3[N+](=O)[O-])c3ccccc3[n+]2[O-])c(OC)c1 | -1 | 4 | 2 | 2 | -5
c1ccc(CCNCCCOc2cccc3ccccc23)cc1 | 1 | 8 | 52 | 3 | 0
Cc1cc(C)n(CCC(=O)N/N=C/c2ccccc2O)n1 | 0 | 19 | 4 | 3 | 4
SMILES | UGM FP inh | GDH-TPI counter | Mtb bLac sens | Rv3671c protease | FBA Mtb inh
O=c1ccc2cc(O[C@@H]3O[C@H](CO)[C@@H](O)[C@H](O)[C@H]3O)c(O)cc2o1 | · | 18 | · | · | +
COc1ccccc1CCNC(=O)c1ccc(Br)s1 | -3 | 12 | 2 | 7 | -2
COC(=O)Cn1c(=NC(=O)c2ccc(S(=O)(=O)N3CCOCC3)cc2)sc2cc(S(N)(=O)=O)ccc21 | 1 | 32* | 2 | -18 | 2
CCCc1nn2c(=O)cc(COc3ccc(NC(=O)c4ccco4)cc3)nc2s1 | 0 | -4 | 5 | -8 | -1
COc1cc(OC)c(NC(=S)NCc2ccccc2)cc1Cl | -2 | 5 | -7 | 17 | -1
Cc1cc(C)cc(Cn2c3ccc(NC(=S)NCc4ccccc4F)cc3c(=O)n2C)c1 | · | 5 | · | · | 25
O=C(O)Cn1c2ccccc2c2nc3ccccc3nc21 | · | 32* | · | · | -2
O=C(N/N=C/C(Br)=C/c1ccccc1)c1ccncc1 | 1 | 36* | 99 | -2 | -1
O=C(NCc1ccccc1)c1cc(C2COCCN2C(=O)c2cccs2)on1 (configuration not stated) | · | 11 | · | · | 2
CCOC(=O)/C(C#N)=C/c1cccc(F)c1 | 2 | 3 | 7 | 6 | 1
CC(=O)/C(=N/Nc1ccccc1)Sc1nnc(CCc2ccccc2)n1-c1ccccc1 | 0 | 32* | 5 | -15 | 3
Cc1ccc(NC(=O)COC(=O)CCc2nc3ccccc3c(=O)[nH]2)cc1Cl | 0 | -7 | -3 | 0 | 1
CC(C)CCN1C(=O)c2cccc3c(N)ccc(c23)C1=O | 18* | -2 | -6 | 6 | -4
O=Cc1cn(CCC(=O)O)nc1-c1cccc(Br)c1 | 3 | -4 | -3 | 7 | 2
CN(Cc1ccco1)S(=O)(=O)c1nnc(NC(=O)c2ccc(F)cc2)s1 | 1 | 38* | 20 | -6 | 9
COc1ccccc1C(=O)N1CCN(C(=O)[C@H]2O[C@@H](n3cnc4c(N)ncnc43)[C@H](O)[C@@H]2O)CC1 | · | · | · | · | 4
Cc1ccccc1N(C(=O)c1ccccn1)C(C(=O)NCc1ccccc1)c1cccnc1 (configuration not stated) | -1 | -7 | -3 | -6 | -6
Nc1nc2nn(-c3ccccc3)nc2c(=O)[nH]1 | 1 | 14 | 3 | 0 | 199*
CC(=O)Nc1ccc(/C(C)=N/NC(=O)c2ccc(COc3ccccc3Cl)o2)cc1 | 2 | 31* | 4 | -3 | 3
CCN(c1ccc(OC)cc1)S(=O)(=O)c1csc(C(=O)N2CCCC2)c1 | 2 | 4 | 4 | -7 | -5
CCCCN(C1CCS(=O)(=O)C1)S(=O)(=O)c1ccc(OC)c(OC)c1 (configuration not stated) | -1 | 2 | -10 | 7 | -2
Cc1ccc(S(=O)(=O)Nc2ccc(Nc3nccn4c(-c5ccc6ccccc6c5)cnc34)cc2)cc1 | · | 32* | · | · | 11
COc1ccc(/C=C/C(=O)Nc2cccc(S(=O)(=O)NC3=NCCCCC3)c2)c(OC)c1 | -3 | 36* | -1 | -28 | 4
CCN(CC(=O)NCc1cccs1)C(=O)c1ccc(S(=O)(=O)Nc2ccccc2F)cc1 | -1 | 7 | -8 | 4 | -3
CCn1c(SCC(=O)Nc2ccc(NC(C)=O)cc2)nc2c1c(=O)n(C)c(=O)n2C | -1 | 4 | -3 | -9 | 1
SMILES | UGM FP inh | GDH-TPI counter | Mtb bLac sens | Rv3671c protease | FBA Mtb inh
CCCCNC(=O)c1cn(CC(C)C)c(=O)c2c1c1ccccc1n2C | 0 | 7 | 5 | -4 | 26
Cc1nn(-c2ccccn2)c2c1-c1nc(N3CCOCC3)ncc1CC2 | 0 | 17 | 98 | -7 | 114*
Cn1c2ccccc2c(=O)c2ccc(F)cc21 | -1 | 2 | -1 | -7 | 191*
C/C(=N\NP(=S)(c1ccccc1)c1ccccc1)c1ccc(O)cc1O | -1 | 32* | -3 | -7 | -3
CN(C)c1ccc(NC(=O)c2cc3c(=O)n4ccccc4nc3n2C)cc1 | 2 | 23 | -4 | -2 | 5
Cn1nnc(NC(=S)NC(=O)c2ccc(-c3ccc(Br)cc3)o2)n1 | 1 | 26 | 97 | -4 | 2
COc1ccc(/C=C/C(=O)NC(=S)NNC(=O)c2cccnc2)cc1OC | 2 | 38* | 0 | 4 | -2

Source: PubChem BioAssay (several laboratories)
